Hits are enriched below; roughly 5.7% of the tested compounds scored in any of these assays.
IL-1B inflam inh = inflammasome signaling inhibition, IL-1 beta readout | 360,000 tested, 4.7% active | THP-1 LPS/ATP IL-1B secretion, AlphaLISA, 16 h; active compounds read low | activity change, % at 57.5 µM; in the data active means activity change below about -50%; inconclusive means mostly about -30% to -49%
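Secreted IL-1B measured by AlphaLISA bead assay after 16 h compound exposure of THP-1 cells; compounds (final up to 57.5 uM) added 1 h before LPS (250 ng/mL) and ATP (1.25 mM) stimulation; lower signal means less secretion.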
ATXN2 expr inh = ATXN2 expression inhibition; HEK-293 ATXN2-luciferase reporter, luminescence, 24 h; Potency, µM (highest dose often 57 µM), most hits filed as inhibitors; 360,000 tested, 0.72% active; further: nearly all actives have a fitted effect of over 55% in size
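ATXN2-luciferase reporter cells (luciferase flanked by upstream and downstream ATXN2 gene portions) were treated 24 h at 37 °C with compounds at up to 57 uM. SteadyGlo luminescence gave expression; GF-AFC fluorescence gave viability.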
TGFb inhibitor = blocks TGF-b signaling. HepG2 CAGA-GFP TGF-b/SMAD3 reporter, GFP fluorescence, 18 h; TGF-beta stimulated, 500 pg/mL final. Potency, µM (highest dose often 46.1 µM), hits mostly inhibitors. 410,000 tested, 1.2% active; further: nearly all actives have a fitted effect of over 65% in size
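HEPG2 CAGA-GFP reporter cells (1000/well, DMEM with 1% FBS) received compounds, then recombinant TGF-beta at 500 pg/mL final for 18 hours at 37 degrees C. Per-cell GFP summed per well was normalised to unstimulated and stimulated DMSO controls before curve fitting.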
S2 tox = viability counter-screen for ATXN expression inhibitors; S2 cells (HEK-293 line with an ATXN2-luciferase reporter) viability, CellTiter-Fluor protease fluorescence, 24 h; Potency, µM (titrated, usually from 56.7 µM), hits mostly cytotoxic; 400,000 tested, 0.49% active; AID 651635; further: nearly all actives have a fitted effect of over 40% in size
HepG2 tox = HepG2 cytotoxicity, counter-screen for TGF-b inhibitors; HepG2 CAGA-GFP viability, ATP luminescence, 18 h; Potency, µM (top dose mostly 46.1 µM), most hits filed as cytotoxic; 410,000 tested, 0.76% active
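HepG2 CAGA-GFP cells (1000/well, DMEM with 1% FBS) received compound, then TGF-beta at 500 pg/mL final, and were incubated 18 hours at 37 degrees C. Viability was read by CellTiter-Glo luminescence. Media-only wells were set as complete cell-killing and DMSO as no toxicity.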
Each line names hits and unclear results; the compound was inactive in the other large screens; ! = not active in a repeat. Unless noted, the call rests on the fitted dose curve; in most records, active means well fitted curve in the direction sought with a large enough effect; inconclusive means small, poorly fitted or top-dose-only effect, or another doubt; inactive means no such curve, though single readings can be large; an effect the other way counts as inactive or inconclusive.

Cc1ccc(NC(=O)Nc2nnc(SCC(=O)N3CCCCC3)s2)cc1	none (no result: IL-1B inflam inh, ATXN2 expr inh, S2 tox)
COc1ccc(-n2nc3c(N4CCC(C(=O)NCc5cccc(F)c5)CC4)nnc(C)c3c2C)cc1	ATXN2 expr inh inconclusive, TGFb inhibitor 10µM, S2 tox inconclusive, HepG2 tox 15.8µM (no result: IL-1B inflam inh)
COCC(=O)OC/C(O)=C(\C#N)c1nc2ccccc2[nH]1	IL-1B inflam inh -104, ATXN2 expr inh inconclusive, S2 tox inconclusive
CCOC(=O)C1=C(C)N=c2s/c(=C\c3cccc(OCC(=O)O)c3)c(=O)n2C1c1ccccc1OC (stereo not drawn)	none
C/[N+]([O-])=C\c1cccc(OCCN2CCN(c3ncc(C(F)(F)F)cc3Cl)CC2)c1	IL-1B inflam inh -51, ATXN2 expr inh inconclusive
CC(=O)c1cc(NC(=O)c2ccc(C)cc2)c(=O)oc1C	IL-1B inflam inh -106, TGFb inhibitor inconclusive
CN1CCN(CCCCOc2ccccc2C=O)CC1	IL-1B inflam inh -85, S2 tox inconclusive
Cc1nn(-c2ccc(N3CCCCC3)nn2)c(C)c1CCC(=O)NCc1ccc(OC(C)C)cc1	none (no result: IL-1B inflam inh, ATXN2 expr inh, S2 tox)
O=C(NCCc1ccccc1)C1CCN(Cc2cccc3ccccc23)CC1	IL-1B inflam inh -51.1
Cc1ccc(OCCn2nnc3sc4c(c3c2=O)CCC(C)C4)cc1 (stereo not drawn)	none (no result: IL-1B inflam inh)
Cc1ccc(C2(C)NC(=O)N(CC(=O)Nc3nc(-c4ccccn4)cs3)C2=O)cc1 (stereo not drawn)	IL-1B inflam inh -104.0, ATXN2 expr inh inconclusive, S2 tox inconclusive
O=C(Nc1ccc(C(F)(F)F)cc1)C1CCCN(c2cnccn2)C1 (stereo not drawn)	none (no result: IL-1B inflam inh, ATXN2 expr inh, S2 tox)
COc1ccc(-c2cc(C(=O)NCc3ccc(F)cc3)[nH]n2)c(C)c1	S2 tox inconclusive
Cc1ccccc1C(=O)Nc1nnc(S(=O)(=O)N2CCc3ccccc32)s1	TGFb inhibitor inconclusive (no result: IL-1B inflam inh)
COc1cc(OC)c2c(-c3cccc(-c4ccc(N(C)C)cc4)c3)cc(=O)oc2c1	TGFb inhibitor 1.1µM
CC1=NNC(=O)/C1=C\c1cn(-c2ccccc2)nc1-c1ccc(Cl)cc1	IL-1B inflam inh -119, ATXN2 expr inh 13µM, TGFb inhibitor 3.5µM (no result: S2 tox)
CC(CCc1ccccc1)NC(=O)C1CCN(S(=O)(=O)c2cnc[nH]2)CC1 (stereo not drawn)	IL-1B inflam inh -55.2
COc1cc2c(cc1OC)C(C)N(C(=O)c1cccc([N+](=O)[O-])c1)CC2 (stereo not drawn)	IL-1B inflam inh -53
O=C(NCC(c1cccs1)N1CCOCC1)c1cccc([N+](=O)[O-])c1 (stereo not drawn)	none
COc1cccc(/C=N/NC(=O)CNC(=O)C2COc3ccccc3O2)c1O (stereo not drawn)	ATXN2 expr inh 8.9µM
O=C1NC[C@H](Cc2ccccc2)N(CC2CCN(CCc3ccc(-c4ccccc4)cc3)CC2)C1=O	IL-1B inflam inh -59, ATXN2 expr inh inconclusive
Cc1cc2oc3c(c(=O)c2cc1C)C(c1ccc(C(C)C)cc1)N(c1nc(C)c(C)s1)C3=O (stereo not drawn)	none (no result: IL-1B inflam inh)
Cn1c(=O)n(Cc2ccccc2Cl)c(=O)c2c1nc1n2CCN1c1ccccc1	none (no result: IL-1B inflam inh, ATXN2 expr inh, S2 tox)
CN(C)C(=O)CCc1ccc2c3c([nH]c2c1)[C@]1(CCC2CCCC2)[C@@H](C(=O)N2CCOCC2)C[C@H](CC(=O)NCCCn2ccnc2)C(=O)N1CC3	none
Cc1nc2cc(NC(=O)[C@@H]3C[C@@H](Sc4ccccn4)CN3Cc3ccccc3F)ccc2s1	none (no result: IL-1B inflam inh, ATXN2 expr inh, TGFb inhibitor, HepG2 tox)
Cc1cccc(/C=C2\Sc3ccc(C(=O)N4CCC(C)CC4)cc3N(C)C2=O)c1	IL-1B inflam inh -54, TGFb inhibitor inconclusive
CCOC(=O)c1ccc(N2C(=O)c3n[nH]c(-c4cccs4)c3C2c2cccc(F)c2)cc1 (stereo not drawn)	TGFb inhibitor inconclusive (no result: IL-1B inflam inh, ATXN2 expr inh, S2 tox)
CCc1ccc(S(=O)(=O)c2nnn3c2nc(NC2CCCCCC2)c2sccc23)cc1	none (no result: IL-1B inflam inh, ATXN2 expr inh, S2 tox)
CN(C(=O)CSc1nc2ccccc2n1CC(=O)NCc1ccc(F)cc1)c1ccc(F)cc1	TGFb inhibitor inconclusive (no result: IL-1B inflam inh)
CC(C)(C)c1ccc(C(=O)CCCCl)cc1	none (no result: IL-1B inflam inh, TGFb inhibitor, HepG2 tox)
COc1cccc(/C=N/NC(=O)c2ccc(=O)n(C)c2)c1O	ATXN2 expr inh 15µM (no result: S2 tox)
Fc1cccc(-c2nnn3c2nc(NCCc2ccccc2)c2ccccc23)c1	none (no result: IL-1B inflam inh)
Cc1ccccc1Cn1c(=N)n(CC(O)c2ccco2)c2ccccc21 (stereo not drawn)	IL-1B inflam inh -77, ATXN2 expr inh inconclusive, S2 tox inconclusive
Cc1ccc2occ(CC(=O)Nc3ccc(S(=O)(=O)N4CCC(C)CC4)cc3)c2c1	TGFb inhibitor inconclusive, S2 tox inconclusive (no result: IL-1B inflam inh)
O=S(=O)(Nc1ccc(N=Nc2ccc(O)c3ccccc23)cc1)c1ccccc1	IL-1B inflam inh -60, TGFb inhibitor inconclusive, S2 tox inconclusive
CN(C)CC(O)COC(c1ccc(Cl)cc1)c1ccc(Cl)cc1 (stereo not drawn)	IL-1B inflam inh -79, ATXN2 expr inh inconclusive, TGFb inhibitor inconclusive, S2 tox inconclusive, HepG2 tox 16µM
COc1cc(C(=O)N(C)CC2CCN(CCc3cccc(C(F)(F)F)c3)CC2)ccc1C	IL-1B inflam inh -86.4, ATXN2 expr inh inconclusive, TGFb inhibitor inconclusive, S2 tox inconclusive
CC1(C)CN=c2s/c(=C\c3ccc(Cl)cc3)c(=O)n2C1	IL-1B inflam inh -85.5, TGFb inhibitor inconclusive
CC(=O)Nc1cccc(NC(=O)CSc2nc(C3CC3)nc3ccccc23)c1	IL-1B inflam inh -79, S2 tox inconclusive
COc1ccc(C(C#N)N2CCC(c3ccccc3)=N2)cc1 (stereo not drawn)	IL-1B inflam inh -90
C[C@@H]1CN([C@H](C)CO)S(=O)(=O)c2ccc(Br)cc2O[C@H]1CN(C)C(=O)C1CCCCC1	ATXN2 expr inh inconclusive, S2 tox inconclusive
CCOc1ccc(-c2cccc(NS(=O)(=O)c3c(C)cc(C)cc3C)c2)nn1	ATXN2 expr inh inconclusive, TGFb inhibitor 20µM, S2 tox inconclusive (no result: IL-1B inflam inh)
CNc1nc(NCc2ccccc2)c2ccccc2n1	ATXN2 expr inh inconclusive, TGFb inhibitor inconclusive (no result: IL-1B inflam inh)
CC[C@]12CCCN3CCc4c(n(c5ccccc45)C(=O)C1)[C@@H]32	ATXN2 expr inh inconclusive, S2 tox inconclusive
Cc1ccc([N+](=O)[O-])c(OCCN2CCC(Cc3ccccc3)CC2)c1	IL-1B inflam inh -98.6
Cc1ccc(NC(=O)Cn2cc(S(=O)(=O)Cc3ccc(F)cc3)c3ccccc32)cc1Cl	TGFb inhibitor inconclusive (no result: IL-1B inflam inh, ATXN2 expr inh, S2 tox)
CC(=O)c1ccc(NC(=O)C2CCCN(S(=O)(=O)c3cn(C)cn3)C2)cc1 (stereo not drawn)	none (no result: IL-1B inflam inh, ATXN2 expr inh, S2 tox)
C=C(C)COc1ccc(-c2n[nH]c(C)c2-c2ccc(Br)cc2)c(O)c1	IL-1B inflam inh -91.6, TGFb inhibitor 12.6µM, HepG2 tox 14.1µM (no result: S2 tox)
O=C(NCCc1ccc(F)cc1)c1coc(=O)c(Br)c1	IL-1B inflam inh -90.7, TGFb inhibitor inconclusive, S2 tox inconclusive (no result: ATXN2 expr inh)
